Results filed as inconclusive are left out. The source holds several records for some structures; these can differ, active in one and inactive in another. Active and inactive are the calls of the source. Rule for the calls: active = hit-call score of the fitted dose curve at least 0.9, where 1 is the maximum; inconclusive = response in the unintended direction; inactive = score below 0.9.

In the experiment the target is bovine Estrogen Receptor (ER), ESR1 (gene 407238) (UniProt P49884). In words: NVS_NR_bER: NovaScreen (NVS) Nuclear Receptor Binding Assay for bovine Estrogen Receptor (ER) (AID 2283345).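 Note: actives lower the bound radioligand count which means they displace the ER ligand.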 The method, then: NVS_NR_bER is a biochemical, single-readout assay that uses extracted gene-proteins from Bovine uterine membranes in a tissue-based cell-free assay. Measurements were taken 18 hours after chemical dosing in a 96-well plate.NVS_NR_bER is one of one assay component(s) measured or calculated from the NVS_NR_bER assay. It is designed to make measurements of radioligand binding, a form of binding reporter, as detected with scintillation counting signals by Lysate-based radiodetection technology.Data from the assay component NVS_NR_bER was analyzed into 1 assay endpoint. This assay endpoint, NVS_NR_bER, was analyzed in the positive analysis fitting direction relative to DMSO as the negative control and baseline of activity. Using a type of binding reporter, loss-of-signal activity can be used to understand changes in the binding as they relate to the gene ESR1. Furthermore, this assay endpoint can be referred to as a primary readout, because the performed assay has only produced 1 assay endpoint. To generalize the intended target to other relatable targets, this assay endpoint is annotated to the nuclear receptor intended target family, where the subfamily is steroidal.
Chain of bovine Estrogen Receptor (ER), ESR1 (gene 407238) (P49884 whole entry, looked up): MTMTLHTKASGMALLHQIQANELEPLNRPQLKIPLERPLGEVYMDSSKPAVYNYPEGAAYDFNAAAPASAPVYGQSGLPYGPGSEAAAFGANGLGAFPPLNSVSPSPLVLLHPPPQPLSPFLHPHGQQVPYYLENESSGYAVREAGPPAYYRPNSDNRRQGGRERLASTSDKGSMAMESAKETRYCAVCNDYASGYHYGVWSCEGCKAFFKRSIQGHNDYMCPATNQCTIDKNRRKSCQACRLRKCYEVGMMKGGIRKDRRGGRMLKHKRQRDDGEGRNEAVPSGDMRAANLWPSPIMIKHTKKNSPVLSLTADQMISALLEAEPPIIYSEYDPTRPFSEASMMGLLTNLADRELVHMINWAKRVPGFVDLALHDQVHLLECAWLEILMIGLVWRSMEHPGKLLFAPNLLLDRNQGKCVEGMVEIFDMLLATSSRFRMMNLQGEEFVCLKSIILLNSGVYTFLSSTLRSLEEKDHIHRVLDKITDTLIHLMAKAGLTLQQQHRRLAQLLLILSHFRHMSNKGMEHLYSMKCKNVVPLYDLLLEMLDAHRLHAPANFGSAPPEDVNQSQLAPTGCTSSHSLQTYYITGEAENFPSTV
Binding assays used specific radioligands (tritiated, iodinated) with non-radioactive competitive displacement ligands in agonist or antagonist protocols (as indicated) and various reference compounds and inhibitors to titrate specific binding to receptors and transporters. Most enzyme assays (CYPs, kinases, phosphatases, proteases, HDACs) used recombinant protein and specific substrates (fluorescence mostly, some colorimetric and radioactive) and inhibitors, followed by a biochemical separation of substrate and product. All assays for the biochemical HTS were initially run in duplicate at a single concentration (10 uM for CYP450 assays and 25 uM for all others). […] Each assay was run with positive and negative controls, and concurrent controls on every plate. The follow-up (secondary) screen tested active chemical-pairs in concentration series, as well as a few additional assays not tested in the primary screen, some selected negative inactives, and several cases re-run in the concentration series for confirmatory purposes.
Usually AC50 stands for the midpoint of the concentration-response curve, whichever way the signal moves. As to `CCCCCCCc1ccc(O)cc1`, the AC50 was 0.106 µM (active) and the compound was called inactive.
Consider `ClC1=C(Cl)C2(Cl)C3C(Cl)C(Cl)CC3C1(Cl)C2(Cl)Cl` (stereo not given), for which the outcome was inactive.
On to `CCC(C)(C)c1ccc(O)cc1`, for which the call was inactive.
Turning to `CC(Cl)(Cl)C(=O)O`, the outcome was inactive.
Take `CO/N=C(/C(=O)OC)c1ccccc1COc1ccccc1C`: the compound was called inactive.
For the compound `O=[N+]([O-])c1ccccc1`, the outcome was inactive.
As to `ClC(Cl)(Cl)c1ccccc1`, the call was inactive.
Regarding `C=CC(=O)OCC(CC)(COC(=O)C=C)COC(=O)C=C`, the concentration at half-maximal activity (AC50) was 42.2 µM (active).
`c1ccc(OP(Oc2ccccc2)Oc2ccccc2)cc1`: the compound was called inactive.
On to `c1ccc2c(c1)Nc1ccccc1S2`, for which the result was inactive.
For `CCCCN(CCCC)SN(C)C(=O)Oc1cccc2c1OC(C)(C)C2`, the compound was called inactive.
On to `CCNc1nc(Cl)nc(NC(C)(C)C)n1`, for which the outcome was inactive.
Same read-out and setting: the same measure for `Nc1ccc(Cl)cc1`: “inactive”; for `OCC1CO1` (stereo not given): “inactive”.
With `O=S(=O)(c1ccc(O)cc1)c1ccc(O)cc1`, the AC50 is 15.1 µM (active).
Consider `CC1(C)CN=C(NN=C(/C=C/c2ccc(C(F)(F)F)cc2)/C=C/c2ccc(C(F)(F)F)cc2)NC1`, for which the call was inactive.
Same read-out and setting: under `Cc1ccc2c(c1N)C(=O)c1ccccc1C2=O` stands “inactive”.
`CCOP(=S)(Oc1ccc([N+](=O)[O-])cc1)c1ccccc1` (stereo not given): the compound was called inactive.
On to `c1nc[nH]n1`, for which the compound was classed as inactive.
In the case of `CCCCOCC1CO1` (stereo not given), the compound was classed as inactive.
For the compound `Nc1ccc(Sc2ccc(N)cc2)cc1`, the call was inactive.
With `CCCCc1ccc(O)cc1`, the outcome was inactive.
With `O=P1(N(CCCl)CCCl)NCCCO1` (stereo not given), the compound was classed as inactive.
As to `CCCN(CCC)c1c([N+](=O)[O-])cc(C(C)C)cc1[N+](=O)[O-]`, the result was inactive.

The values are drawn from PubChem BioAssay (EPA / NIEHS).
